{
  "source": "the supplement of paper PMC4022240",
  "binders": {"B1": {"name": "Unmod H1 variant K A A S K A P T K K P K A (peptide)", "chain": "KAASKAPTKKPKA"}, "B2": {"name": "Unmod H1 variant P K K A P V K P K A K S S (peptide)", "chain": "PKKAPVKPKAKSS"}, "B3": {"name": "Unmod H1 variant K K S T D H P K Y S D M I (peptide)", "chain": "KKSTDHPKYSDMI"}, "B4": {"name": "Unmod H1 variant D S Q I K L S I K R L V T (peptide)", "chain": "DSQIKLSIKRLVT"}, "B5": {"name": "Unmod H1 variant A K P K R A K A S K K S T (peptide)", "chain": "AKPKRAKASKKST"}},
  "note": "± gives the standard deviation.",
  "data": [
    {"target": "T1, HaloTag-ATRX ADD domain (163-292)", "T1 chain": "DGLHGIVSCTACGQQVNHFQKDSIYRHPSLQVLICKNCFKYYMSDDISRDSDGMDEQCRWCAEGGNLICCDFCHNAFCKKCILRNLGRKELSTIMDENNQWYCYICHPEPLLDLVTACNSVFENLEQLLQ", "assay": "peptide microarray binding signal (635 nm), min-max normalized on array (fraction of array maximum); higher = stronger binding", "conditions": "peptide region: Unmod H1 variant; binder concentration: 50 nM", "method_in_brief": "(§1)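 For each library, binding signal was taken as the triplicate-spot mean intensity and then min-max scaled. Spots of histone 13-mer peptide–cellulose conjugates on nitrocellulose, printed in triplicate with a Cy3 tracer, were probed for 1 h at 4°C with either biotin-labelled HaloTag reader fusions (10 nM to 1 μM) and streptavidin-Alexa Fluor 647 or rabbit histone antibodies (1:10,000 to 1:2,000) and anti-rabbit Alexa 647. Readout at 635 nm came from an Axon GenePix 4000B.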", "values": [
      {"binder": "B1", "peptide microarray binding signal": "0.0142 ± 0.00045"},
      {"binder": "B2", "peptide microarray binding signal": "0.0131 ± 0.00065"},
      {"binder": "B3", "peptide microarray binding signal": "0.01 ± 7.3e-05"},
      {"binder": "B4", "peptide microarray binding signal": "0.0155 ± 0.00047"},
      {"binder": "B5", "peptide microarray binding signal": "0.0106 ± 0.0005"}
    ]},
    {"target": "T1, HaloTag-ATRX ADD domain (163-292)", "assay": "peptide microarray binding signal (635 nm), min-max normalized on array (fraction of array maximum); higher = stronger binding", "conditions": "peptide region: Unmod H1 variant; binder concentration: 500 nM", "method_in_brief": "as §1", "values": [
      {"binder": "B1", "peptide microarray binding signal": "0.0141 ± 0.00028"},
      {"binder": "B2", "peptide microarray binding signal": "0.0107 ± 0.00047"},
      {"binder": "B3", "peptide microarray binding signal": "0.00895 ± 0.0005"},
      {"binder": "B4", "peptide microarray binding signal": "0.0281 ± 0.00085"},
      {"binder": "B5", "peptide microarray binding signal": "0.018 ± 0.00086"}
    ]},
    {"target": "HaloTag-ING2 PHD (mouse Ing2 200-280)", "assay": "peptide microarray binding signal (635 nm), min-max normalized on array (fraction of array maximum); higher = stronger binding", "conditions": "peptide region: Unmod H1 variant; binder concentration: 10 nM", "method_in_brief": "as §1", "values": [
      {"binder": "B1", "peptide microarray binding signal": "0.00257 ± 0.00013"},
      {"binder": "B2", "peptide microarray binding signal": "0.00245 ± 0.0001"},
      {"binder": "B3", "peptide microarray binding signal": "0.00269 ± 3e-05"},
      {"binder": "B4", "peptide microarray binding signal": "0.003819 ± 3.5e-05"},
      {"binder": "B5", "peptide microarray binding signal": "0.00334 ± 4.8e-05"}
    ]},
    {"target": "HaloTag-ING2 PHD (mouse Ing2 200-280)", "assay": "peptide microarray binding signal (635 nm), min-max normalized on array (fraction of array maximum); higher = stronger binding", "conditions": "peptide region: Unmod H1 variant; binder concentration: 100 nM", "method_in_brief": "as §1", "values": [
      {"binder": "B1", "peptide microarray binding signal": "0.019 ± 0.0066"},
      {"binder": "B2", "peptide microarray binding signal": "0.00496 ± 0.0015"},
      {"binder": "B3", "peptide microarray binding signal": "0.00418 ± 0.00013"},
      {"binder": "B4", "peptide microarray binding signal": "0.00801 ± 0.00074"},
      {"binder": "B5", "peptide microarray binding signal": "0.00638 ± 0.0014"}
    ]},
    {"target": "anti-H3K4me3 antibody ab8580", "assay": "peptide microarray binding signal (635 nm), min-max normalized on array (fraction of array maximum); higher = stronger binding", "conditions": "peptide region: Unmod H1 variant; binder concentration: 1:2,000 dilution", "method_in_brief": "as §1", "values": [
      {"binder": "B1", "peptide microarray binding signal": "0.000963 ± 1.4e-05"},
      {"binder": "B2", "peptide microarray binding signal": "0.00034 ± 2.1e-05"},
      {"binder": "B3", "peptide microarray binding signal": "0.000717 ± 7.3e-05"},
      {"binder": "B4", "peptide microarray binding signal": "0.000623 ± 3.1e-05"},
      {"binder": "B5", "peptide microarray binding signal": "0.000378 ± 1.4e-05"}
    ]},
    {"target": "anti-H3K4me3 antibody ab8580", "assay": "peptide microarray binding signal (635 nm), min-max normalized on array (fraction of array maximum); higher = stronger binding", "conditions": "peptide region: Unmod H1 variant; binder concentration: 1:10,000 dilution", "method_in_brief": "as §1", "values": [
      {"binder": "B1", "peptide microarray binding signal": "0.001027 ± 1e-05"},
      {"binder": "B2", "peptide microarray binding signal": "0.000685 ± 7.2e-06"},
      {"binder": "B3", "peptide microarray binding signal": "0.000856 ± 1.8e-05"},
      {"binder": "B4", "peptide microarray binding signal": "0.00137 ± 1.3e-05"},
      {"binder": "B5", "peptide microarray binding signal": "0.000913 ± 2.8e-05"}
    ]},
    {"target": "anti-H3K9me3 antibody ab8898", "assay": "peptide microarray binding signal (635 nm), min-max normalized on array (fraction of array maximum); higher = stronger binding", "conditions": "peptide region: Unmod H1 variant; binder concentration: 1:2,000 dilution", "method_in_brief": "as §1", "values": [
      {"binder": "B1", "peptide microarray binding signal": "0.000257 ± 5.3e-06"},
      {"binder": "B2", "peptide microarray binding signal": "0.000362 ± 1.9e-05"},
      {"binder": "B3", "peptide microarray binding signal": "0.000196 ± 2.1e-06"},
      {"binder": "B4", "peptide microarray binding signal": "0.000513 ± 9.7e-06"},
      {"binder": "B5", "peptide microarray binding signal": "0.000347 ± 7e-06"}
    ]},
    {"target": "anti-H3K9me3 antibody ab8898", "assay": "peptide microarray binding signal (635 nm), min-max normalized on array (fraction of array maximum); higher = stronger binding", "conditions": "peptide region: Unmod H1 variant; binder concentration: 1:10,000 dilution", "method_in_brief": "as §1", "values": [
      {"binder": "B1", "peptide microarray binding signal": "0.000807 ± 1.5e-05"},
      {"binder": "B2", "peptide microarray binding signal": "0.000865 ± 2.4e-05"},
      {"binder": "B3", "peptide microarray binding signal": "0.00075 ± 7.9e-06"},
      {"binder": "B4", "peptide microarray binding signal": "0.00127 ± 2.5e-05"},
      {"binder": "B5", "peptide microarray binding signal": 0.000634}
    ]}
  ]
}
